Counter-ions that a name gives are not always drawn.
Tests used:
Conditions in all cases: incubation time: 27 h, anaerobic, 37 °C;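 for the amine columns active = adjusted P below 0.05 in both replicates with a change the same way and a mean fold change under 0.8 or over 1.25; inactive = the rest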
[1] = system: Clostridium sporogenes DSM 1664; experiment: growth (OD595) fold change vs plate DMSO controls (fold change (ratio)); higher = more growth
Outline: (§1)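 Anaerobic mGAM cultures in 96-well plates were grown for 27 h at 37 °C, and absorbance was then read at 595 nm. After blank and compound background correction with 20 µM compound solutions in water, a calibration factor of 5 gave OD. Growth is the fold change relative to the median of each plate's DMSO controls. Values are means of 2 biological replicates, with fold changes above 1.5 set to NA.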

Escherichia coli IAI1 [2] = experiment: as above
Outline: as §1

[3] = system: Klebsiella aerogenes DSM 30053; experiment: as above
Outline: as §1

[4] = system: Ruminococcus gnavus DSM 108212; experiment: as above
Outline: as §1

[5] = system: Klebsiella aerogenes DSM 30053; experiment: fold change of Histamine concentration vs plate DMSO controls (fold change (ratio)); higher = more amine produced, active = hit call of the paper (significant change in both replicates, either direction)
Outline: (§2)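 Extracts of whole anaerobic mGAM cultures were analysed for amines by LC–triple-quadrupole MS with dynamic MRM and external calibration curves, with drift corrected within batch. Four gut strains were grown at 37 °C for 27 h in 80 µL wells with compounds at 20 µM final, sweeteners at 50 µM final. Each value expresses fold change over plate DMSO controls. The average of 2 biological replicates is shown.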

[6] = system: Clostridium sporogenes DSM 1664; experiment: fold change of Tryptamine concentration vs plate DMSO controls (fold change (ratio)); higher = more amine produced, active = hit call of the paper (significant change in both replicates, either direction)
Outline: as §2

[7] = system: Ruminococcus gnavus DSM 108212; experiment: as above
Outline: as §2

Escherichia coli IAI1 [8] = experiment: fold change of Putrescine concentration vs plate DMSO controls (fold change (ratio)); higher = more amine produced, active = hit call of the paper (significant change in both replicates, either direction)
Outline: as §2

[9] = system: Klebsiella aerogenes DSM 30053; experiment: as above
Outline: as §2

Escherichia coli IAI1 [10] = experiment: fold change of Cadaverine concentration vs plate DMSO controls (fold change (ratio)); higher = more amine produced, active = hit call of the paper (significant change in both replicates, either direction)
Outline: as §2

[11] = system: Klebsiella aerogenes DSM 30053; experiment: as above
Outline: as §2

[12] = system: Ruminococcus gnavus DSM 108212; experiment: fold change of 2-Phenylethylamine concentration vs plate DMSO controls (fold change (ratio)); higher = more amine produced, active = hit call of the paper (significant change in both replicates, either direction)
Outline: as §2

## COC(=O)CCc1ccc(OCC(O)CNC(C)C)cc1 (stereo not given) [Esmolol hydrochloride] (20 µM)
[1]
  growth: 0.978
Escherichia coli IAI1 [2]
  growth: 0.87
[3]
  growth: 0.987
[4]
  growth: 0.947
[5]
  fold change of Histamine concentration: 0.88 (inactive)
[6]
  fold change of Tryptamine concentration: 0.972 (inactive)
[7]
  fold change of Tryptamine concentration: 1.1 (inactive)
Escherichia coli IAI1 [8]
  fold change of Putrescine concentration: 0.959 (inactive)
[9]
  fold change of Putrescine concentration: 0.988 (inactive)
Escherichia coli IAI1 [10]
  fold change of Cadaverine concentration: 1.09 (inactive)
[11]
  fold change of Cadaverine concentration: 1.02 (inactive)
[12]
  fold change of 2-Phenylethylamine concentration: 1.07 (inactive)

## N=c1ccn2c(n1)O[C@H]1[C@H](O)[C@@H](CO)O[C@H]12 [Ancitabine hydrochloride] (20 µM)
[1]
  growth: 1.2
Escherichia coli IAI1 [2]
  growth: 1.01
[3]
  growth: 0.999
[4]
  growth: 0.855
[5]
  fold change of Histamine concentration: 1.06 (inactive)
[6]
  fold change of Tryptamine concentration: 0.98 (inactive)
[7]
  fold change of Tryptamine concentration: 0.744 (active)
Escherichia coli IAI1 [8]
  fold change of Putrescine concentration: 1.02 (inactive)
[9]
  fold change of Putrescine concentration: 0.991 (inactive)
Escherichia coli IAI1 [10]
  fold change of Cadaverine concentration: 1 (inactive)
[11]
  fold change of Cadaverine concentration: 0.992 (inactive)
[12]
  fold change of 2-Phenylethylamine concentration: 0.794 (inactive)

## COc1ccc2c(c1)c(CC(=O)O)c(C)n2C(=O)c1ccc(Cl)cc1 [Indomethacin] (20 µM)
[1]
  growth: 0.988
Escherichia coli IAI1 [2]
  growth: 1
[3]
  growth: 1.02
[4]
  growth: 1.04
[5]
  fold change of Histamine concentration: 0.997 (inactive)
[6]
  fold change of Tryptamine concentration: 0.988 (inactive)
[7]
  fold change of Tryptamine concentration: 0.981 (inactive)
Escherichia coli IAI1 [8]
  fold change of Putrescine concentration: 1.01 (inactive)
[9]
  fold change of Putrescine concentration: 1.01 (inactive)
Escherichia coli IAI1 [10]
  fold change of Cadaverine concentration: 1 (inactive)
[11]
  fold change of Cadaverine concentration: 0.989 (inactive)
[12]
  fold change of 2-Phenylethylamine concentration: 0.979 (inactive)

## Cc1nn(C)c(Oc2ccccc2)c1/C=N/OCc1ccc(C(=O)OC(C)(C)C)cc1 (20 µM)
[1]
  growth: 1.15
Escherichia coli IAI1 [2]
  growth: 1.03
[3]
  growth: 1.02
[4]
  growth: 0.998
[5]
  fold change of Histamine concentration: 0.993 (inactive)
[6]
  fold change of Tryptamine concentration: 0.918 (inactive)
[7]
  fold change of Tryptamine concentration: 1.04 (inactive)
Escherichia coli IAI1 [8]
  fold change of Putrescine concentration: 1.02 (inactive)
[9]
  fold change of Putrescine concentration: 1.06 (inactive)
Escherichia coli IAI1 [10]
  fold change of Cadaverine concentration: 0.987 (inactive)
[11]
  fold change of Cadaverine concentration: 1.03 (inactive)
[12]
  fold change of 2-Phenylethylamine concentration: 0.974 (inactive)

## CNCCC=C1c2ccccc2C=Cc2ccccc21 [Norcyclobenzaprine] (20 µM)
[1]
  growth: 1.1
Escherichia coli IAI1 [2]
  growth: 1.02
[3]
  growth: 1.01
[4]
  growth: 1.09
[5]
  fold change of Histamine concentration: 0.997 (inactive)
[6]
  fold change of Tryptamine concentration: 0.985 (inactive)
[7]
  fold change of Tryptamine concentration: 0.939 (inactive)
Escherichia coli IAI1 [8]
  fold change of Putrescine concentration: 1 (inactive)
[9]
  fold change of Putrescine concentration: 0.993 (inactive)
Escherichia coli IAI1 [10]
  fold change of Cadaverine concentration: 1.02 (inactive)
[11]
  fold change of Cadaverine concentration: 0.994 (inactive)
[12]
  fold change of 2-Phenylethylamine concentration: 0.935 (inactive)

## O=C(CCCN1CCC(O)(c2ccc(Br)cc2)CC1)c1ccc(F)cc1 [Bromperidol] (20 µM)
[1]
  growth: 0.952
Escherichia coli IAI1 [2]
  growth: 0.965
[3]
  growth: 0.953
[4]
  growth: 0.813
[5]
  fold change of Histamine concentration: 1.02 (inactive)
[6]
  fold change of Tryptamine concentration: 1.02 (inactive)
[7]
  fold change of Tryptamine concentration: 0.916 (inactive)
Escherichia coli IAI1 [8]
  fold change of Putrescine concentration: 0.99 (inactive)
[9]
  fold change of Putrescine concentration: 1 (inactive)
Escherichia coli IAI1 [10]
  fold change of Cadaverine concentration: 0.913 (inactive)
[11]
  fold change of Cadaverine concentration: 0.998 (inactive)
[12]
  fold change of 2-Phenylethylamine concentration: 0.949 (inactive)

## COc1ccc(NS(=O)(=O)c2ccc(N)cc2)nn1 [Sulfamethoxypyridazine] (20 µM)
[1]
  growth: 0.883
Escherichia coli IAI1 [2]
  growth: 1.01
[3]
  growth: 0.983
[4]
  growth: 1.01
[5]
  fold change of Histamine concentration: 1.06 (inactive)
[6]
  fold change of Tryptamine concentration: 1.03 (inactive)
[7]
  fold change of Tryptamine concentration: 1.17 (inactive)
Escherichia coli IAI1 [8]
  fold change of Putrescine concentration: 1.02 (inactive)
[9]
  fold change of Putrescine concentration: 1.03 (inactive)
Escherichia coli IAI1 [10]
  fold change of Cadaverine concentration: 1.07 (inactive)
[11]
  fold change of Cadaverine concentration: 1.1 (inactive)
[12]
  fold change of 2-Phenylethylamine concentration: 1.44 (inactive)

## CCc1ccc(CCOc2ccc(CC3SC(=O)NC3=O)cc2)nc1 (stereo not given) [Pioglitazone] (20 µM)
[1]
  growth: 1.3
Escherichia coli IAI1 [2]
  growth: 0.963
[3]
  growth: 0.988
[4]
  growth: 0.816
[5]
  fold change of Histamine concentration: 1 (inactive)
[6]
  fold change of Tryptamine concentration: 0.918 (inactive)
[7]
  fold change of Tryptamine concentration: 0.977 (inactive)
Escherichia coli IAI1 [8]
  fold change of Putrescine concentration: 1.02 (inactive)
[9]
  fold change of Putrescine concentration: 1.01 (inactive)
Escherichia coli IAI1 [10]
  fold change of Cadaverine concentration: 0.968 (inactive)
[11]
  fold change of Cadaverine concentration: 0.998 (inactive)
[12]
  fold change of 2-Phenylethylamine concentration: 0.904 (inactive)

## Cc1cccc(Nc2ccccc2C(=O)O)c1C [Mefenamic acid] (20 µM)
[1]
  growth: 1.08
Escherichia coli IAI1 [2]
  growth: 0.988
[3]
  growth: 0.961
[4]
  growth: 1.03
[5]
  fold change of Histamine concentration: 1.05 (inactive)
[6]
  fold change of Tryptamine concentration: 0.983 (inactive)
[7]
  fold change of Tryptamine concentration: 1.01 (inactive)
Escherichia coli IAI1 [8]
  fold change of Putrescine concentration: 1.01 (inactive)
[9]
  fold change of Putrescine concentration: 0.998 (inactive)
Escherichia coli IAI1 [10]
  fold change of Cadaverine concentration: 0.976 (inactive)
[11]
  fold change of Cadaverine concentration: 0.995 (inactive)
[12]
  fold change of 2-Phenylethylamine concentration: 0.982 (inactive)

## c1ccc2c(c1)CCCC2C1=NCCN1 (stereo not given) [Tetrahydrozoline hydrochloride] (20 µM)
[1]
  growth: 0.99
Escherichia coli IAI1 [2]
  growth: 0.997
[3]
  growth: 1.01
[4]
  growth: 0.897
[5]
  fold change of Histamine concentration: 0.99 (inactive)
[6]
  fold change of Tryptamine concentration: 1.01 (inactive)
[7]
  fold change of Tryptamine concentration: 0.993 (inactive)
Escherichia coli IAI1 [8]
  fold change of Putrescine concentration: 1.04 (inactive)
[9]
  fold change of Putrescine concentration: 0.992 (inactive)
Escherichia coli IAI1 [10]
  fold change of Cadaverine concentration: 0.966 (inactive)
[11]
  fold change of Cadaverine concentration: 1 (inactive)
[12]
  fold change of 2-Phenylethylamine concentration: 1.01 (inactive)

— the supplement of paper PMC12494721
